Data reported in the supplement of paper PMC3334620.
Over roughly 33,000 sequences, “E-score (-0.5 to 0.5)” has its median near -0.054; the highest 2% begin near 0.39. This is one part of a sample in which the highest values are shown more often than they occur.

The sequences below were run against Ylr278c (UniProt Q05854) (assay: PBM E-score (8-mer binding enrichment) (E-score (-0.5 to 0.5)); higher = stronger / more preferred TF binding). Conditions: protein concentration: 200 nM; construct: GST-DNA-binding domain.
UniProt Q05854, sequence (Q05854 whole entry, the tested form may be a part): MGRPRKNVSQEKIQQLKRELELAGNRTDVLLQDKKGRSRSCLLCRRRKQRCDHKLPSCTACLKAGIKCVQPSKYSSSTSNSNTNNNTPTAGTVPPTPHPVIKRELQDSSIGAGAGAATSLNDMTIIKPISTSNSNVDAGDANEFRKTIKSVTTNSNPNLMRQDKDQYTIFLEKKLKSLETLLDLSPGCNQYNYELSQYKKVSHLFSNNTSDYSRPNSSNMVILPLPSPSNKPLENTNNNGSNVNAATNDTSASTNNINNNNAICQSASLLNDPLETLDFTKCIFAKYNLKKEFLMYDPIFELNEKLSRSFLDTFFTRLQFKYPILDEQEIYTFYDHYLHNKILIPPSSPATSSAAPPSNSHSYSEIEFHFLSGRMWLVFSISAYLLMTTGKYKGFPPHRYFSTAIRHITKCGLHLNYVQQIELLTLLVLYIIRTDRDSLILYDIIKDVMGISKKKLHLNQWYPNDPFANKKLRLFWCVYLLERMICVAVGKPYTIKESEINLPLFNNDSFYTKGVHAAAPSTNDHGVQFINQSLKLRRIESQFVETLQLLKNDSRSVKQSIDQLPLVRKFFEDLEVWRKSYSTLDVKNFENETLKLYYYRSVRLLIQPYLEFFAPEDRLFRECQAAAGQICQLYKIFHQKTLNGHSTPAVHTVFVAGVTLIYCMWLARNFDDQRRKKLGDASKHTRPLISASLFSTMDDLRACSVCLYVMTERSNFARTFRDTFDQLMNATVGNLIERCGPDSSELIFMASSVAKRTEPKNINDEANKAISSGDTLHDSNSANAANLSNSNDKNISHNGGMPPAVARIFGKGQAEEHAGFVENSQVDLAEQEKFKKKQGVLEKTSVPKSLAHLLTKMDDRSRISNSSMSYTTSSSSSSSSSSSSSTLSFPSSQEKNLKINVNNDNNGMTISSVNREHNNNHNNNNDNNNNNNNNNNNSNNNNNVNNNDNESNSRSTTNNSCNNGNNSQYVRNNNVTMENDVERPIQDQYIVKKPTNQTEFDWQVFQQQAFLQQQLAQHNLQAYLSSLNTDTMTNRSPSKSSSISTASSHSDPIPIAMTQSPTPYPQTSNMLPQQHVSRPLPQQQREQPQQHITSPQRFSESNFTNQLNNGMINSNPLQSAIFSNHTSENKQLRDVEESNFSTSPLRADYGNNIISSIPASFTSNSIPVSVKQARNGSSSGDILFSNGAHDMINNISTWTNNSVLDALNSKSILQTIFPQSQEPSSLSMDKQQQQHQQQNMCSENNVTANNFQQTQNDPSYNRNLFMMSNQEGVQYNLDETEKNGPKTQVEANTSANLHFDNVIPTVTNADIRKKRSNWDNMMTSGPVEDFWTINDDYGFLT
How it was run: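 For each ungapped eight-base word taken together with its reverse complement, the Universal PBM Analysis Suite assigned an E-score. Binding data came from GST-tagged yeast transcription factors, applied at about 100-200 nM, on universal all-10-mer Agilent arrays made double-stranded by primer extension. Fluorescent anti-GST marked bound protein, and scans were normalised with masliner.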

Sequence | PBM E-score
AAATCCGA | 0.449
GGATCTGA | 0.00665
TCCAGAGA | -0.212
TATGTTCA | -0.0845
CTCATGGC | -0.0203
ATATTTTC | 0.0689
CAGAGGAC | -0.187
ATGCCGCC | 0.325
CCGGGAGA | 0.362
CCGGTAAG | 0.337
CTTTCGTA | -0.173
ACTTCCGA | 0.378
GCTGGGCA | -0.184
GGTTCGGA | 0.42
ACGGCGGA | 0.37
CGTCGCAG | -0.192
TCATCGGA | 0.408
ACGCCGGC | 0.421
CACTCCGC | 0.393
CTCTACTA | -0.245
CGAGACCG | 0.233
AGTTCATA | -0.0477
CGGCCGGC | 0.409
ACTCCACG | 0.0682
ACTGAGGC | 0.105

Sequence | PBM E-score
CAGCTTCC | -0.0366
TGCCGAAA | 0.325
ATGCCGAC | 0.318
CTGGTTGC | 0.123
GCGCGGGA | 0.248
AAGGTGCC | -0.0322
ACGGAAAA | 0.346
ATCCGGAT | 0.452
AACCGGTG | 0.282
GAAACTCC | 0.399
CAGCCGGG | 0.166
AACGCCGT | 0.272
GTGGAGCA | -0.158
CGCTTTTA | 0.129
AGGAGTTC | 0.109
ACACCGCC | 0.199
TATCGGCA | 0.264
AGACTTCG | -0.137
GCGACGGA | 0.313
CCCCTTAC | -0.195
CCTCCGAG | 0.426
GAAGAGAC | 0.0662
CGGGACTC | 0.341
ATCCCGTA | 0.158
AACTGCCA | -0.249

Sequence | PBM E-score
ACCCCCGG | 0.334
CCTCCGCC | 0.413
GGATCGTA | -0.00905
ATGGCTGG | -0.209
ACTTCCGG | 0.435
GGGCCGTA | 0.0879
ACCCGGCC | 0.272
CGTCCAAA | 0.14
AATCCGAC | 0.402
AGTTCCGA | 0.43
CGGAGCAG | 0.417
ACAGACTC | -0.109
ACCCGGCG | 0.258
ACCGCGGA | 0.407
ACATATCA | -0.0989
ACGGATCG | 0.142
AGCCGGTC | 0.134
TCCGCGAA | 0.343
ACCGAGAA | 0.109
AAGGCACA | -0.231
AGGCCGAC | 0.324
CGGCGCCA | 0.214
CCTCCTAA | -0.122
AGGACCGA | 0.0864
CAATCATG | -0.214

Sequence | PBM E-score
CTGGAGTA | -0.0695
AGACTCCG | 0.418
ACTGACAG | -0.0502
CCGGACTA | 0.458
AGGGGTGC | -0.114
CGGAGTAA | 0.468
ACTCATGG | -0.191
AGGAATCA | -0.0846
AGCCGGGG | 0.26
CAGTATCG | 0.0195
ATACGGAA | 0.345
CATTCCGC | 0.32
AATTCCCA | -0.035
AATCCGTC | 0.297
CAAAGCTA | -0.093
GATCTAAA | 0.0142
GGTCCAAA | 0.0394
GGGATTAA | 0.223
GTTCCGGA | 0.45
CACCTCCG | 0.425
CTGAGCTC | 0.0823
CGAACTGC | 0.0356
CGCAGGGC | 0.049
CCCGAAGA | 0.156
AAAGCCTA | -0.184

Sequence | PBM E-score
ACCGCGAC | 0.0815
AGCCGGCG | 0.372
CGCCGCCG | 0.362
GGTTCGAA | 0.0257
GAAACTTC | 0.0593
AGGAGAAC | -0.00067
ATCCCCGG | 0.425
GCGGAGGA | 0.406
AGCGTGGC | -0.0918
CCGATCCA | 0.208
CTCCGCCA | 0.391
CGCCGTAG | 0.193
CGACCACG | 0.0345
CAGGTCAG | -0.0413
GGTGTGAC | -0.172
ACAATGGT | -0.255
ACAAGACA | -0.0802
CATCTAAC | -0.0951
AATCCGAT | 0.421
ATGGAGTC | 0.0654
CTCCGTAA | 0.41
TCCCGGGA | 0.398
AACCCCGC | 0.41
ACCGACAA | 0.199
AAATCGGG | 0.276

Sequence | PBM E-score
CGACTGCC | 0.0706
ACCTCTGC | -0.209
CGGAGCGA | 0.415
AGGAGGAG | -0.212
CCAGTAGC | 0.181
GGCCTTAA | -0.0388
CTTCCGGA | 0.451
CGGAGGTC | 0.443
AAGATGGT | -0.0478
GGCCGGCA | 0.394
ATCCCGGA | 0.44
AGGCGGGG | 0.221
CATTTCCA | -0.0597
TCCGCCGA | 0.437
ACTTCAGA | -0.0177
GCGGACTA | 0.384
TGTCGGAA | 0.384
CGTCCGTC | 0.208
AAACAGAA | -0.207
ACCTCGCT | -0.0554
CAGAGACG | -0.0283
GTTGTGTA | -0.159
CCGGACGC | 0.364
GATCCGGC | 0.407
CCCAGTCC | -0.0128

Sequence | PBM E-score
CCAACTGG | -0.22
CGTGGGCA | -0.16
ACTGGAGC | -0.117
ATACTGCC | 0.013
GTTCCGTA | 0.264
ACTCCGAG | 0.478
GATCCGTA | 0.158
AATCCGCC | 0.319
GGCGGATA | 0.293
GACAGGTA | -0.0451
ATAAATAT | 0.106
GGGGCGGA | 0.412
AGCGTCTG | -0.136
CTACGGAA | 0.197
AAGCGGAG | 0.355
ACCCCGGT | 0.385
TACCGGAA | 0.397
GTTCGCAA | -0.0313
GACTCCAA | -0.221
AGGACATA | -0.278
CTGCGAAA | -0.0633
GGCCGGAA | 0.422
CTGAGATC | -0.196
CCCCGGCC | 0.287
GTATGGGA | -0.174

Sequence | PBM E-score
ATCTCCAG | -0.0917
CGGATTTC | 0.448
AGTCTTTG | -0.289
CGGAAGTA | 0.342
GCTCCGAA | 0.464
CCACGGAA | 0.34
TATATCCA | -0.171
GATCTGGC | 0.0483
CCCACCGC | 0.225
TACGCATA | -0.0249
CCTCCGAA | 0.441
GGCGTGTA | -0.155
AACTGGCC | 0.0711
GTGTCGCA | 0.00208
ATCTGTGG | -0.141
TCGATGAA | -0.11
ACTCCGTC | 0.459
GGGACATA | 0.0665
ACCTCATG | -0.349
CGGAGAAG | 0.453
AGGCCACG | -0.0792
CTGCAGCA | -0.151
GTCCGCGA | 0.313
CCCTCCAA | -0.119
CGACTATA | -0.0135

Sequence | PBM E-score
AATATCGA | -0.0141
CGGAGCAC | 0.391
TCCGAAGA | 0.433
AATAAGAC | -0.228
AAATGCCA | -0.131
TACCCGGA | 0.395
GTGGAATA | 0.0653
TCACGGAA | 0.324
CGGATATA | 0.393
AGTTCCTG | -0.0874
GTCTCCAA | -0.111
CGATTCCC | 0.226
GACAATGC | 0.0317
CGTGGCCC | -0.0746
ATGCCGAG | 0.213
TAGCCGCA | 0.041
GGGACGGA | 0.369
CACTCCAC | -0.139
CCAGCTCG | -0.106
ATGCTCCA | -0.0254
CAACAAAG | -0.189
CTACGGAG | 0.398
CATCGGGG | 0.314
CAGGGCGC | 0.0102
ACTGAGAG | -0.25

Sequence | PBM E-score
GACTTTAA | -0.0643
GGTTCCGA | 0.384
TCCAAACA | -0.094
AACTATCC | 0.0243
ACGGAGTG | 0.401
ACTCCCAA | 0.0108
GCTGCACC | 0.00051
GCAAGTGC | -0.274
GTTCGGCA | 0.134
ACCATAGA | 0.00619
AGGACCGC | 0.227
GTGCTCAA | -0.104
CGGAGCAA | 0.456
TCCCGAAA | 0.238
AGCTCACC | -0.00625
GTCTACTA | -0.0894
ATGCTCCG | 0.425
ACGGACGG | 0.209
GCCGATGA | 0.298
ACAGTGAG | -0.301
CAAAGCGG | 0.175
ACGCCCGG | 0.305
CCTTGAAC | -0.189
ATAGTCCA | -0.109
GGGAATAA | 0.261

Sequence | PBM E-score
GGGAGATA | -0.0385
GGGACTAA | -0.0466
AACGGATA | 0.292
GTCCGTGA | 0.278
ACAAAGCG | -0.0993
TATCCTGA | -0.121
ACGATGGC | -0.144
GTTTAGGA | -0.122
AACCCGGT | 0.304
AGCCGGTA | 0.352
AGGAGGAC | -0.294
CAGGAGGC | -0.0031
GGGCTACA | -0.0376
ATTGACCA | -0.196
CCCCGGTC | 0.368
CGCGGATA | 0.32
ACCGGAGG | 0.441
GGGAGTAA | 0.0663
GACTCCTC | -0.135
ATCTCCAA | -0.0722
CCTCCGGA | 0.467
CGGGTGAG | 0.167
CTTTCGGA | 0.451
AGGATGTC | -0.0871
CCCGAGGA | 0.061

Sequence | PBM E-score
ATGCTTCC | -0.0282
AAAGATTG | -0.146
GTTCGGAA | 0.403
AACCGGCG | 0.361
AATAGATA | -0.126
CGCCCGGC | 0.292
AAAAGCCC | 0.151
AACGGAAT | 0.379
ATACCGGA | 0.405
CCCGGACC | 0.376
GCCGCAGA | 0.143
TATCCCGA | 0.258
ATGGTCAC | -0.0597
CTGACTTC | 0.088
CGGAAGTC | 0.396
GCGGATCC | 0.271
ACTTCACT | -0.0406
AGGAGTAA | 0.0423
GCGCCGTA | 0.231
ATCCCGTC | 0.231
CCTATCAC | -0.119
GGCACTAC | -0.0733
AGCTAGAC | -0.174
CGCCGTAC | 0.163
CTCCGCGA | 0.403

Sequence | PBM E-score
GTCCGCCA | 0.293
CATTTTCG | 0.173
ACCGGCCG | 0.392
CAGCCGGC | 0.296
ACGGATTC | 0.246
AATTCCGA | 0.48
CCGGGAAA | 0.354
ACCGGAAC | 0.428
GACGGTAA | 0.127
GACAGTCC | 0.0326
GGGAGTTA | 0.195
CGGCCGAG | 0.279
AACTGGGG | 0.00524
ACTCCTGC | 0.165
AGGCTCCC | -0.0902
CCAATGTC | -0.156
GCCGGCGC | 0.396
ATACAGCA | -0.0117
ACTACTCG | 0.0653
ATTAACCG | 0.322
GCTCCGTA | 0.405
ACCAGTGC | -0.264
AGAGATAG | -0.0754
TCCGGGCA | 0.406
GAAAGCAA | 0.145

Sequence | PBM E-score
ATCTCCCA | 0.0776
AATACCGT | 0.211
ACGCCGTA | 0.0546
TGTCCAAA | -0.0727
CGCCGATC | 0.377
CCCGGAGC | 0.452
TGGGCCCA | 0.026
CCGGATCG | 0.396
ACGCTCCT | -0.237
GAAGCGGC | 0.125
ATGCGGAG | 0.385
GACGCTGA | -0.214
CACCGGAC | 0.439
ACTCGGAA | 0.398
ATCGCGTC | -0.0429
AAAGCGAC | 0.031
TACGGAAA | 0.3
AGTCCGGC | 0.44
CGGCCGGA | 0.424
